Experimental data from the supplement of paper PMC8728848.
The entries come from a sample that favours the strongest signals as a whole.

Columns and labels:
Assay in all cases: glycan array binding signal (z-score within array); higher = stronger binding
Conditions in all cases: glycan notation: IUPAC condensed, linker removed
GalNAc(a1-3)GalNAc = biological target: GalNAc(a1-3)GalNAc
Method in brief: (§1)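 Negative Z-scores can be read as non-binding. The Z-score is calculated within each array and then averaged across arrays of one protein sequence at different concentrations or buffers and across linkers. Arrays, 3228 in all, were curated from the Consortium for Functional Glycomics database and kept only where the protein sequence was available.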

[1] = biological target: GalNAc(a1-3)GalNAc(b1-3)Gal(a1-4)Gal(b1-4)GlcNAc
Method in brief: as §1

[2] = biological target: GlcNAc(b1-2)[GlcNAc(b1-4)]Man(a1-3)[GlcNAc(b1-4)][GlcNAc(b1-2)Man(a1-6)]Man(b1-4)GlcNAc(b1-4)GlcNAc
Method in brief: as §1

[3] = biological target: GlcNAc(b1-3)Gal(b1-4)GlcNAc(b1-6)[GlcNAc(b1-3)Gal(b1-3)]GalNAc
Method in brief: as §1

[4] = biological target: Kdn(a2-3)Gal(b1-4)[Fuc(a1-3)]GlcNAc
Method in brief: as §1

[5] = biological target: Man(a1-2)Man(a1-2)Man(a1-3)Man
Method in brief: as §1

[6] = biological target: Man(a1-2)Man(a1-2)Man(a1-6)[Man(a1-3)]Man
Method in brief: as §1

[7] = biological target: Man(a1-3)[Man(a1-6)]Man(a1-6)[Man(a1-3)]Man
Method in brief: as §1

[8] = biological target: Neu5Ac(a2-3)Gal(b1-3)GlcNAc(b1-6)GalNAc
Method in brief: as §1

[9] = biological target: Neu5Ac(a2-3)Gal(b1-4)GlcNAc(b1-2)[Neu5Ac(a2-3)Gal(b1-4)GlcNAc(b1-4)]Man(a1-3)[GlcNAc(b1-4)][Neu5Ac(a2-3)Gal(b1-4)GlcNAc(b1-2)[Neu5Ac(a2-3)Gal(b1-4)GlcNAc(b1-6)]Man(a1-6)]Man(b1-4)GlcNAc(b1-4)GlcNAc
Method in brief: as §1

[10] = biological target: Neu5Ac(a2-3)Gal(b1-4)GlcNAc(b1-2)[Neu5Ac(a2-3)Gal(b1-4)GlcNAc(b1-6)]Man(a1-6)[Neu5Ac(a2-3)Gal(b1-4)GlcNAc(b1-2)Man(a1-3)]Man(b1-4)GlcNAc(b1-4)GlcNAc
Method in brief: as §1

[11] = biological target: Neu5Ac(a2-3)Gal(b1-4)GlcNAc(b1-3)Gal(b1-4)GlcNAc(b1-3)Gal(b1-4)GlcNAc
Method in brief: as §1

[12] = biological target: Neu5Ac(a2-3)Gal(b1-4)GlcNAc(b1-3)Gal(b1-4)GlcNAc(b1-3)[Neu5Ac(a2-3)Gal(b1-4)GlcNAc(b1-3)Gal(b1-4)GlcNAc(b1-6)]GalNAc
Method in brief: as §1

[13] = biological target: Neu5Ac(a2-3)Gal(b1-4)GlcNAc6S
Method in brief: as §1

[14] = biological target: Neu5Ac(a2-3)Gal(b1-4)[Fuc(a1-3)]GlcNAc6S
Method in brief: as §1

[15] = biological target: Neu5Ac(a2-6)Gal(b1-4)GlcNAc(b1-2)Man(a1-3)[Neu5Ac(a2-6)Gal(b1-4)GlcNAc(b1-2)Man(a1-6)]Man(b1-4)GlcNAc(b1-4)GlcNAc
Method in brief: as §1

[16] = biological target: Neu5Ac(a2-6)Gal(b1-4)GlcNAc(b1-2)Man(a1-6)[Gal(b1-4)GlcNAc(b1-2)Man(a1-3)]Man(b1-4)GlcNAc(b1-4)GlcNAc
Method in brief: as §1

[17] = biological target: Neu5Ac(a2-6)Gal(b1-4)GlcNAc(b1-2)Man(a1-6)[GlcNAc(b1-2)Man(a1-3)]Man(b1-4)GlcNAc(b1-4)GlcNAc
Method in brief: as §1

[18] = biological target: Neu5Ac(a2-6)Gal(b1-4)GlcNAc(b1-2)[Neu5Ac(a2-6)Gal(b1-4)GlcNAc(b1-4)]Man(a1-3)[GlcNAc(b1-4)][Neu5Ac(a2-6)Gal(b1-4)GlcNAc(b1-2)[Neu5Ac(a2-6)Gal(b1-4)GlcNAc(b1-6)]Man(a1-6)]Man(b1-4)GlcNAc(b1-4)GlcNAc
Method in brief: as §1

Neu5Ac(a2-6)GalNAc = biological target: Neu5Ac(a2-6)GalNAc
Method in brief: as §1

[19] = biological target: Neu5Ac(a2-6)GalNAc(b1-4)GlcNAc
Method in brief: as §1

[20] = biological target: Neu5Ac(a2-6)GalNAc(b1-4)GlcNAc6S
Method in brief: as §1

[21] = biological target: Neu5Ac(a2-8)Neu5Ac(a2-3)Gal(b1-4)GlcNAc
Method in brief: as §1

[22] = biological target: Neu5Ac(a2-8)Neu5Ac(a2-8)Neu5Ac(a2-3)[Gal(b1-3)GalNAc(b1-4)]Gal(b1-4)Glc
Method in brief: as §1

[23] = biological target: Neu5Gc(a2-3)Gal(b1-4)GlcNAc
Method in brief: as §1

[24] = biological target: Neu5Gc(a2-8)Neu5Ac(a2-3)Gal(b1-4)GlcNAc
Method in brief: as §1

[25] = biological target: Neu5Gc(a2-8)Neu5Gc(a2-6)Gal(b1-4)GlcNAc
Method in brief: as §1

B1: DCIR1 (Mus musculus), Q9QZ15 (protein)
chain: MASEITYAEVKFKNESNSLHTYSESPAAPREKPIRDLRKPGSPSLLLTSLMLLLLLLAITFLVAFIIYFQKYSQLLEEKKAAKNIMHNELNCTKSVSPMEDKVWSCCPKDWRLFGSHCYLVPTVSSSASWNKSEENCSRMGAHLVVIQSQEEQDFITGILDTHAAYFIGLWDTGHRQWQWVDQTPYEESITFWHNGEPSSGNEKCATIIYRWKTGWGWNDISCSLKQKSVCQMKKINL
Question: With B1 as the binder, how does the “glycan array binding signal (z-score)” value (GalNAc(a1-3)GalNAc) read?
Answer: -0.78

Question: And the “glycan array binding signal (z-score)” value [1]?
Answer: 2.31

Question: What about the “glycan array binding signal (z-score)” value [2] of the same binder?
Answer: -0.101

Question: What about the “glycan array binding signal (z-score)” value [3] of the same binder?
Answer: -0.947

Question: What about the “glycan array binding signal (z-score)” value [4] of the same binder?
Answer: 2.92

Question: And the “glycan array binding signal (z-score)” value [5]?
Answer: -0.962

Question: And the “glycan array binding signal (z-score)” value [6]?
Answer: 4.44

Question: What about the “glycan array binding signal (z-score)” value [7] of the same binder?
Answer: 0.267

Question: And the “glycan array binding signal (z-score)” value [8]?
Answer: 0.265

Question: What about the “glycan array binding signal (z-score)” value [9] of the same binder?
Answer: -0.887

Question: And the “glycan array binding signal (z-score)” value [10]?
Answer: 0.375

Question: What about the “glycan array binding signal (z-score)” value [11] of the same binder?
Answer: -0.844

Question: And the “glycan array binding signal (z-score)” value [12]?
Answer: 1.36

Question: And the “glycan array binding signal (z-score)” value [13]?
Answer: 0.145

Question: What about the “glycan array binding signal (z-score)” value [14] of the same binder?
Answer: -0.532

Question: What about the “glycan array binding signal (z-score)” value [15] of the same binder?
Answer: -0.079

Question: What about the “glycan array binding signal (z-score)” value [16] of the same binder?
Answer: -0.16

Question: What about the “glycan array binding signal (z-score)” value [17] of the same binder?
Answer: 2.04

Question: And the “glycan array binding signal (z-score)” value [18]?
Answer: -0.823

Question: And the “glycan array binding signal (z-score)” value (Neu5Ac(a2-6)GalNAc)?
Answer: 2.86

Question: What about the “glycan array binding signal (z-score)” value [19] of the same binder?
Answer: -0.517

Question: What about the “glycan array binding signal (z-score)” value [20] of the same binder?
Answer: -0.058

Question: And the “glycan array binding signal (z-score)” value [21]?
Answer: -1.1

Question: What about the “glycan array binding signal (z-score)” value [22] of the same binder?
Answer: 2.88

Question: What about the “glycan array binding signal (z-score)” value [23] of the same binder?
Answer: -0.678

Question: And the “glycan array binding signal (z-score)” value [24]?
Answer: -1.04

Question: What about the “glycan array binding signal (z-score)” value [25] of the same binder?
Answer: -0.802
